Laboratory results published in PubChem BioAssay AID1159580 (chemical genetic matrix, 2015).
Values joined by “and” are separate entries in the source; they are usually repeats but may differ in a detail not shown here. Equal values may be shown once. In all, about 5,500 compounds went through this assay and about 2,000 (36%) were called active. About 18% were inconclusive and are not listed. Rule as the data show it: active = normalized growth mostly below about 0.91 (no sharp cut-off); inconclusive = no clear call, values can overlap the other calls; inactive = mostly above about 0.92. The list shows a part of the results.

Experiment: chemical genetic growth profiling, strain panel (AID 1159580);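 also: tested at 20 µM; growth read once vehicle control cultures reached saturation at 30 °C; 1 = growth at the plate median or of vehicle wells; lower values mean less growth of the strain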
Conditions: S. cerevisiae deletion strains, growth OD

Measured: normalized growth

Cc1cccc(N(C)C(=S)Oc2ccc3ccccc3c2)c1
inactive: locus YAL013W, strain DEP1, hits give low values 0.968 | locus YAL021C, strain ccr4, hits give low values 0.952 | locus YAL026C, strain drs2, hits give low values 0.995 | locus YAL030W, strain snc1, hits give low values 0.996 | locus YBL061C, strain skt5, hits give low values 0.994 | locus YBR009C, strain hhf1, hits give low values 1.02 | locus YBR021W, strain FUR4, hits give low values 0.964 | locus YBR023C, strain chs3, hits give low values 0.981 | locus YBR171W, strain sec66, hits give low values 0.985 | locus YBR229C, strain ROT2, hits give low values 0.943 | locus YBR231C, strain swc5, hits give low values 0.973 | locus YBR279W, strain paf1, hits give low values 1.01 | locus YCL011C, strain gbp2, hits give low values 1 | locus YCL016C, strain dcc1, hits give low values 0.986 | locus YCL029C, strain bik1, hits give low values 0.967 | locus YCL069W, strain vba3, hits give low values 0.989 | locus YCR088W, strain abp1, hits give low values 0.995 | locus YDL005C, strain med2, hits give low values 0.998 | locus YDL035C, strain GPR1, hits give low values 0.979 | locus YDL040C, strain nat1, hits give low values 1.01 | locus YDL074C, strain BRE1, hits give low values 0.948 | locus YDL101C, strain DUN1, hits give low values 0.979 | locus YDL134C, strain PPH21, hits give low values 0.992 | locus YDL185W, strain tfp1, hits give low values 0.915 | locus YDL192W, strain arf1, hits give low values 0.976 | locus YDR001C, strain nth1, hits give low values 0.99 | locus YDR069C, strain doa4, hits give low values 0.985 | locus YDR101C, strain arx1, hits give low values 0.978 | locus YDR150W, strain NUM1, hits give low values 0.971 | locus YDR159W, strain sac3, hits give low values 0.935 | locus YDR162C, strain NBP2, hits give low values 1.01 | locus YDR195W, strain ref2 0.967 | locus YDR297W, strain sur2, hits give low values 0.984 | locus YDR318W, strain mcm21, hits give low values 0.982 | locus YDR334W, strain swr1, hits give low values 1.04 | locus YDR335W, strain msn5, hits give low values 1.01 | locus YDR388W, hits give low values 0.99 | locus YDR392W, strain spt3, hits give low values 0.894 | locus YDR502C, strain sam2, hits give low values 0.983 | locus YEL003W, strain gim4, hits give low values 1 | locus YEL037C, strain rad23, hits give low values 0.99 | locus YEL061C, strain CIN8 (second series), hits give low values 0.989 | locus YEL061C, strain CIN8, hits give low values 0.987 | locus YER015W, strain faa2, hits give low values 0.991 | locus YER016W, strain bim1, hits give low values 0.993 | locus YER110C, hits give low values 0.983 | locus YER111C, strain swi4, hits give low values 1.01 | locus YER155C, strain BEM2 (second series), hits give low values 1.02 | locus YER155C, strain BEM2, hits give low values 0.979 | locus YER167W, strain BCK2, hits give low values 0.976 | locus YFR010W, strain ubp6, hits give low values 1.01 | locus YGL078C, strain dbp3, hits give low values 0.98 | locus YGL086W, strain mad1, hits give low values 0.962 | locus YGL167C, strain pmr1, hits give low values 0.984 | locus YGL173C, strain kem1, hits give low values 0.985 | locus YGL227W, strain vid30, hits give low values 1.02 | locus YGL240W, strain doc1, hits give low values 0.951 | locus YGL248W, strain PDE1, hits give low values 0.974 | locus YGL253W, strain hxk2, hits give low values 0.986 | locus YGR078C, strain PAC10, hits give low values 0.979 | locus YGR135W, strain pre9, hits give low values 0.997 | locus YGR252W, strain gcn5, hits give low values 1.02 | locus YHR013C, strain ard1, hits give low values 1 | locus YHR027C, strain rpn1, hits give low values 0.989 | locus YHR030C, strain SLT2, hits give low values 0.986 and 0.935 | locus YHR079C, strain IRE1 (second series), hits give low values 0.984 | locus YHR079C, strain IRE1, hits give low values 0.941 | locus YHR094C, strain hxt1, hits give low values 0.981 | locus YHR129C, strain ARP1, hits give low values 0.969 | locus YHR142W, strain chs7, hits give low values 1 | locus YHR200W, strain rpn10, hits give low values 0.961 | locus YIL066C, strain RNR3, hits give low values 0.958 | locus YIL073C, strain SPO22, hits give low values 0.964 | locus YIL125W, strain kgd1, hits give low values 0.981 | locus YIR030C, strain dcg1, hits give low values 0.966 | locus YJL092W, strain hpr5, hits give low values 0.99 | locus YJL095W, strain BCK1 (second series), hits give low values 0.993 | locus YJL095W, strain BCK1, hits give low values 0.993 and 0.928 | locus YJL115W, strain asf1, hits give low values 1 | locus YJL129C, strain trk1, hits give low values 0.922 | locus YJL134W, strain LCB3, hits give low values 0.989 | locus YJL154C, strain vps35, hits give low values 0.998 | locus YJL164C, strain tpk1, hits give low values 0.997 | locus YJL166W, strain qcr8, hits give low values 0.99 | locus YJL168C, strain set2, hits give low values 0.984 | locus YJL187C, strain SWE1 (second series), hits give low values 0.974 | locus YJR043C, strain POL32, hits give low values 0.997 | locus YJR066W, strain TOR1, hits give low values 0.878
active: locus YDR137W, strain rgp1, hits give low values 1.33 [resistant]
